Results filed as inconclusive are left out. A call without a number means that no potency is given here. Active and inactive are the calls of the source. Calls come from the whole dose curve; as a rule, active = well fitted activation curve with a large enough effect in the signal ratio in the repeat runs (not every such curve was filed as active); inconclusive = weak or mixed curves; inactive = flat fitted curve, though single readings scatter; the % refers to the signal ratio.
Assay: qHTS assay to identify small molecule agonists of H2AX (AID 1224845)
Details: CHO-K1 phospho-H2AX Ser139 HTRF, 3 h; series mostly up to 154 µM
From the text: National Center for Advancing Translational Sciences [NCATS]
NIH Chemical Genomics Center [NCGC]
U.S. Environmental Protection Agency [EPA]
National Institutes of Environmental Health Sciences [NIEHS]
National Toxicology Program [NTP]
U.S. Food and Drug Administration [FDA]
HTRF phospho-H2AX (Ser139) assay (Cisbio Bioassays, US) enables the quantitative detection of the histone variant H2AX when phosphorylated on serine 139. When double-stranded DNA breaks, either by ionizing radiation or endogenous physiological processes, H2AX becomes phosphorylated at Ser139. This phospho-Ser139 serves as a sensitive biomarker for the detection of such breaks, localizing the site of DNA repair. So, HTRF phospho-H2AX Ser139 is a pertinent assay to study genome stability, the cell cycle, DNA repair, and it serves as a biomarker for cancer, and to understand aging. Wild type CHO-K1 cells were used to identify the inducers of Phospho-H2AX Ser 139 from the Tox21 10K compound collections.
Tox21 Assay Protocol Summary:
The CHO-K1 cells suspended in culture medium containing 10% FBS were dispensed at 1000 cells/ 3 ul/well in 1536-well white wall/solid bottom plates (Greiner Bio-One North America, NC) using a Multidrop Combi (Thermo Fisher Scientific Inc., Waltham, MA). After the assay plates were incubated at 37C overnight, 23 nl of compounds at 15 concentrations (from 5-48 columns) or positive control (from 1 to 4 columns) were transferred to the assay plates using a Pintool station (Wako, San Diego, CA) into each well resulting in a final DMSO concentration of 0.76%. After 3hr incubation at 37C, 1 uL/well Supplemented Lysis buffer (diluted 100 fold blocking reagent in lysis buffer) (HTRF Phospho-H2A.X (S139) Assay kit from Cisbio US Inc., Bedford, MA) was added using a Flying Reagent Dispenser (FRD) (Aurora Discovery, CA). After 10sec spin at 1000 rpm in a plate centrifuge, the assay plates were incubated at room temperature for 30 min. Then followed by the addition of 1 uL/well detection buffer (containing a mixture of two antibodies, one labeled with cryptate, Anti pH2AX (S139)-K and another labeled with d2, Anti H2AX-d2) using FRD. After incubation at room temperature for 24 hr, the time resolved fluorescence at excitation 320 nm and emissions at 665 nm and 620 nm was measured using an Envision plate reader (PerkinElmer, Waltham, MA).
Potency is the fitted concentration of half-maximal effect.

Structure (SMILES) | Potency
CCCCCCCCCCBr | inactive
N#CCc1ccc(Cl)cc1 | inactive
COC(=O)N(C(=O)N1CO[C@@]2(C(=O)OC)Cc3cc(Cl)ccc3C2=N1)c1ccc(OC(F)(F)F)cc1 | inactive
CC(=[OH+])/C=C(/C)[O-].CC(=[OH+])/C=C(\C)[O-].CC(=[OH+])/C=C(\C)[O-].[Al] | inactive
CC(C)Oc1cccc(NC(=O)c2ccccc2C(F)(F)F)c1 | inactive
BrC(Br)Br | inactive
Oc1cccc(-c2ccccc2)c1 | inactive
N#CSCSC#N | 15.8 µM (active)
CCCN(CC)CC1COC2(CCC(C(C)(C)C)CC2)O1 (stereo not given) | inactive
N#Cc1c(-c2ccc(Cl)cc2)[nH]c(C(F)(F)F)c1Br | inactive
C[C@H]1CC[C@@H]2[C@@H](C)[C@H]3[C@H](C[C@H]4[C@@H]5CC=C6CC(O[C@@H]7O[C@H](CO)[C@H](O)[C@H](O[C@@H]8O[C@H](CO)[C@@H](O)[C@H](O)[C@H]8O)[C@H]7O[C@H]7O[C@@H](C)[C@H](O)[C@@H](O)[C@H]7O)CC[C@]6(C)[C@H]5CC[C@]34C)N2C1 (stereo not given in full) | inactive
Cl/C=C\CCl | inactive
CCSC(C)CC1CC(=O)C(/C(CC)=N/OC/C=C/Cl)=C(O)C1 (stereo not given) | inactive
N#Cc1ccccc1N | inactive
CCCOCC(=Nc1ccc(Cl)cc1C(F)(F)F)n1ccnc1 | inactive
CC(=O)OC1(c2ccccc2)CCN(CCc2ccccc2)CC1 | inactive
CC1(C)CN=C(NN=C(/C=C/c2ccc(C(F)(F)F)cc2)/C=C/c2ccc(C(F)(F)F)cc2)NC1 | inactive
COc1cc(C=O)cc2c1[C@H](COC(N)=O)[C@]1(OC(C)=O)ON2C[C@H]2[C@@H]1N2C(C)=O | 63.5 µM (active)
COc1cc(N)c(Cl)cc1C(=O)NC1CN2CCC1CC2 (stereo not given) | inactive
CCS(=O)(=O)c1cccnc1S(=O)(=O)NC(=O)Nc1nc(OC)cc(OC)n1 | inactive

Structure (SMILES) | Potency
ClCc1ccccc1CCl | inactive
Cc1cccc(OP(=O)(Oc2cccc(C)c2)Oc2cccc(C)c2)c1 | inactive
Cc1cc(C(C)(C)c2cc(C)c(O)c(C)c2)cc(C)c1O | inactive
O=C(Cl)c1ccc(Cl)cc1 | inactive
ClC1=C(Cl)[C@]2(Cl)[C@H]3[C@H]([C@H]4C=C[C@H]3C4)[C@@]1(Cl)C2(Cl)Cl | inactive
N#CNC#N | inactive
CCc1ccccc1C | inactive
c1ccc2c(c1)OCC(C1=NCCN1)O2 (stereo not given) | 49.2 µM (active)
CCOC(=O)CC(=O)CCl | inactive
O=C(Nc1ccc2[nH]ccc2c1)c1cc2cc(F)ccc2n1Cc1cccc(F)c1 | inactive
NC(=O)CCl | inactive
COP(=O)(OC)SCn1c(=O)oc2cc(Cl)cnc21 | inactive
CC(C)CC(C)(c1ccc(O)cc1)c1ccc(O)cc1 | inactive
NC(=O)c1ccc(N)nc1 | inactive
CC(C)(C)C(O)/C(=C\c1ccc(Cl)cc1Cl)n1cncn1 (stereo not given) | inactive
CC1(C)[C@H](C(=O)O[C@H](C#N)c2cccc(Oc3ccccc3)c2)[C@@H]1/C=C(\Cl)C(F)(F)F | inactive
Cc1cc(C)cc(OP(=O)(Oc2cc(C)cc(C)c2)Oc2cc(C)cc(C)c2)c1 | inactive
N#Cc1ccccc1Cl | inactive
c1ccc(OCC2CO2)cc1 (stereo not given) | inactive
C[C@H]1O[C@@H](O[C@H]2[C@@H](O)C[C@H](O[C@H]3[C@@H](O)C[C@H](O[C@H]4CC[C@@]5(C)[C@H](CC[C@@H]6[C@@H]5CC[C@]5(C)[C@@H](C7=CC(=O)OC7)CC[C@]65O)C4)O[C@@H]3C)O[C@@H]2C)C[C@H](O)[C@@H]1O | inactive

Source: PubChem BioAssay (Tox21)
